An excerpt weighted towards active compounds, which were near 1.6% of everything screened.
KCNQ2 inh = inhibitors of rat KCNQ2 potassium channel | CHO-K1 KCNQ2, FluxOR thallium flux, 20 min; active compounds read low | B-score at 10 µM | hit rate 1.1% among 310,000 | O88943;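 active = fluorescence ratio B-score at most minus 3 library SDs, with starting brightness B-score within 2 library SDs, cut at about -5.5 in these data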
KCNQ2 pot = enhances the rat KCNQ2 potassium channel; O88943; CHO-K1 KCNQ2, FluxOR thallium flux fluorescence; active compounds read high; B-score at 10 µM; hit rate 0.54% among 310,000; AID 2239;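 active = fluorescence ratio B-score at least 3 SD of library B-scores, with initial fluorescence B-score within 3 of them, cut at about 5.3 in these data; same plate scores as AID 2156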;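 note: B-score of peak minus minimum over baseline fluorescence ratio after K+ and Tl+ stimulus; positive B-score means potentiation of KCNQ2 with more thallium influx and brighter signal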
The depositor's hits bear a star.

COC(=O)c1c(-c2ccc(OC)cc2)oc2ccc(-c3ccc(OC)nc3)cc12 was read as KCNQ2 inh inactive.
C=CCSc1nc2ccccc2c(=O)n1C1CCOC(C)(C)C1 (centres undefined) was read as KCNQ2 inh -6* and KCNQ2 pot -6.
`O=C(N1CCN(c2ccc(F)cc2)CC1)C12CC3CC(CC(C3)C1)C2` gave KCNQ2 inh inactive.
`Clc1ccc(/C=N/Nc2nnc(-c3ncc[nH]3)c3ccccc23)cc1` gave KCNQ2 inh -5.7* and KCNQ2 pot -5.7.
Screening Oc1c(Br)cc(Br)cc1C=Nc1ccc2c(c1)OCO2 returned KCNQ2 inh inactive and KCNQ2 pot 9.8*.
CCCCC1(Cc2ccc([N+](=O)[O-])cc2)C(=O)N(c2ccccc2)N(c2ccccc2)C1=O was read as KCNQ2 inh -6* and KCNQ2 pot -6.
`CC(=O)N(CCC1(c2ccc(C)cc2)CCOC(C(C)C)C1)Cc1ccco1` (centres undefined) gave KCNQ2 inh -6* and KCNQ2 pot -6.
Screening O=C(OCC#CCSc1nnc(-c2cccc3ccccc23)o1)c1cccs1 returned KCNQ2 inh -5.8* and KCNQ2 pot -5.8.
For OC(CNCCc1ccc(C(F)(F)F)cc1)COc1cccc2ccccc12 (centres undefined) the results were KCNQ2 inh -7.1* and KCNQ2 pot -7.1.
For CC1=NOC(=O)/C1=C/c1ccc(O)cc1 the results were KCNQ2 inh inactive and KCNQ2 pot 1.9.
Cc1cc(C)c(NC(=O)/C(=C/c2ccco2)c2ccccc2)c(C)c1 was read as KCNQ2 inh -6* and KCNQ2 pot -6.
Screening O=S(=O)(c1ccc(OC(F)(F)F)cc1)N1CCCC(c2ccccc2)C1 (centres undefined) returned KCNQ2 inh -5.7* and KCNQ2 pot -5.7.
Screening CCOc1ccc(OCC(O)CNC2CCN(Cc3ccccc3)CC2)cc1 (centres undefined) returned KCNQ2 inh inactive and KCNQ2 pot 0.8.
For CCn1nc(C)c(C(=O)Nc2cc(Oc3cc(C)cc(C)c3)cc([N+](=O)[O-])c2)c1C the results were KCNQ2 inh -5.6* and KCNQ2 pot -5.6.
For CCOC(=O)c1ccccc1NC(=O)CSc1nnc(COc2ccccc2)n1CC the results were KCNQ2 inh -6.4* and KCNQ2 pot -6.4.
Screening Cc1oc(-c2cccc(Cl)c2)nc1CN1CCC(C(=O)NC2CC2)CC1 returned KCNQ2 inh inactive and KCNQ2 pot 1.2.
`Cc1cccc2c1-c1sc(C(=O)N3CCc4ccccc4C3)cc1CO2` gave KCNQ2 inh -5.6* and KCNQ2 pot -5.6.
`NC(=O)CSc1nc2ccccc2c(=O)n1Cc1ccco1` gave KCNQ2 inh inactive.
For N=c1n(CCN2CCCCC2)c2ccccc2n1CC(O)COc1ccccc1 (centres undefined) the results were KCNQ2 inh inactive.
For CCCCn1c(N)c(N(CCC(C)C)C(=O)c2ccc3c(c2)OCCO3)c(=O)[nH]c1=O the results were KCNQ2 inh inactive and KCNQ2 pot 0.29.
For Cc1noc(C)c1COc1ccc(C(=O)OCc2nnc(-c3ccc(Cl)cc3)o2)cc1 the results were KCNQ2 inh -7.6* and KCNQ2 pot -7.6.
`Cc1nc(SCC(=O)N2CCOCC2)c2c(=O)n(C)c(=O)n(C)c2n1` gave KCNQ2 inh inactive and KCNQ2 pot 1.1.
Screening Cc1ccc(-c2noc(CCCOc3ccc(Cl)cc3Cl)n2)cc1 returned KCNQ2 inh -7.3* and KCNQ2 pot -7.3.
Screening CCCCN(C)CCCNC(=O)C1CC(=O)N(Cc2ccc(OC)cc2)C1 (centres undefined) returned KCNQ2 inh inactive.
For CC(NC(=O)COC(=O)C1CCC1)c1ccccc1 (centres undefined) the results were KCNQ2 inh inactive.
`Cc1ccc(NC(=O)/C(=C/c2ccco2)c2ccccc2)c(C)c1` gave KCNQ2 inh inactive.
Screening CCn1c(SC(C)C(=O)N2CCOCC2)nc2sc(C)c(C)c2c1=O (centres undefined) returned KCNQ2 inh inactive and KCNQ2 pot 1.1.
Cc1ccc(C)c(N2CCN(C(=O)COc3cc(=O)n(C)c4ccccc34)CC2)c1 was read as KCNQ2 inh inactive.
CCOc1cc(/C=C2/C(=O)ON=C2C)cc(Br)c1O was read as KCNQ2 inh inactive and KCNQ2 pot 0.24.
`CSc1nc(NCCCO)c2c3c(sc2n1)CN(C)CC3` gave KCNQ2 inh inactive.
CCC(C)n1nnc2c(=O)oc3ccccc3c21 (centres undefined) was read as KCNQ2 inh inactive.
Screening CCOc1ccc(OCC)c(NC(=O)C2CCN(S(=O)(=O)c3c(C)[nH]c(=O)[nH]c3=O)CC2)c1 returned KCNQ2 inh inactive and KCNQ2 pot 0.04.
For Cc1ccc(O)c(O)c1 the results were KCNQ2 inh inactive.
CC(C)c1ccc(/C=C/C(=O)N2CCCCCC2)cc1 was read as KCNQ2 inh inactive.
For CC(C)Cc1nc(N2CCN(C(=O)C(C)C)CC2)c(C#N)c2c1CCC2 the results were KCNQ2 inh -6.5* and KCNQ2 pot -6.5.
Screening COc1ccc(OC)c(C(=O)CN2CCN(S(=O)(=O)c3ccc(Br)cc3)CC2)c1 returned KCNQ2 inh inactive.
For CCOC(=O)c1c(NC(=S)Nc2ccccc2)sc2c1CCCCC2 the results were KCNQ2 inh inactive and KCNQ2 pot 1.
COc1cc(C(=O)OCC(=O)Nc2c(F)cccc2F)cc(OC)c1C was read as KCNQ2 inh inactive and KCNQ2 pot 0.53.
CC1(C)C(C=C(Cl)Cl)C1C(=O)N1CCN(c2ccccc2)CC1 (centres undefined) was read as KCNQ2 inh -5.7* and KCNQ2 pot -5.7.
CCOC(=O)N1CCN(S(=O)(=O)c2ccc(C(=O)Nc3sc4c(c3C#N)CCC4)cc2)CC1 was read as KCNQ2 inh inactive and KCNQ2 pot 1.4.
For CC(C)(C)c1nc(SCC(=O)N2CCCC2)c2ccccc2n1 the results were KCNQ2 inh inactive and KCNQ2 pot 5.1.
Screening Cc1ccc(S(=O)(=O)N2CCCC2C(=O)NCc2ccccc2Cl)cc1 (centres undefined) returned KCNQ2 inh -6.6* and KCNQ2 pot -6.6.
Screening CCc1cccc(NS(=O)(=O)c2ccc3c(c2)CCC(=O)N3)c1 returned KCNQ2 inh inactive and KCNQ2 pot 2.9.
`CC(C)(C)C(=O)Nc1nnc(SCC(=O)Nc2ccc3c(c2)OCO3)s1` gave KCNQ2 inh inactive and KCNQ2 pot 2.1.
`Cc1cccc(C2c3[nH]c4ccccc4c3CCN2C(=O)c2cc3c([nH]c2=O)CCCC3)n1` (centres undefined) gave KCNQ2 inh inactive.
For Cc1ccc2c(Cl)cc(Cl)c(OCC(=O)NC(C)(C)C)c2n1 the results were KCNQ2 inh -7* and KCNQ2 pot -7.
For COc1cc(NC(=O)C2CCCCC2)c2ncccc2c1 the results were KCNQ2 inh inactive and KCNQ2 pot 0.1.

High-throughput results deposited in PubChem by Johns Hopkins Ion Channel Center.
